# Assay results taken from PubChem BioAssay.
# Calls of active or inactive are those of the source. Unless noted, no rule for the calls is given here.
# Key:
# [1] = test system: Wnt5a (protein binding on small-molecule microarray); experiment: Wnt5a binders on small-molecule microarray, primary screen, biophysical, 635/667 nm fluorescence (AID 1142); settings: 635 nm fluorescence, higher = more signal;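 also: fluorescence read at 667 nm with signal to noise per printed feature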
# [2] = cell viability in Huh7 cells, primary screen, cytotoxicity control for HCV replication inhibitor project, CellTiter-Glo luminescence, basal, 48 h (AID 1143); settings: Huh7 HCV replicon, higher = more signal, called active from +8 up or from −8 down;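 also: Huh7 hepatoma cells carrying a hepatitis C replication reporter with no stimulus; test concentration not given here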
# [3] = P. aeruginosa biofilm formation inhibitors, primary screen, PAO1 strain, BacTiter-Glo luminescence, LB-PBS (AID 1144); settings: 12 h, higher = more signal
# [4] = CREB reporter modulators without forskolin, primary screen, cell-based, PC12, CRE-LacZ reporter, unstimulated (AID 1145); settings: no forskolin, luminescence, 4.5 h, higher = more signal, called active from +8 up or from −8 down
# [5] = CREB reporter modulators under forskolin, primary screen, cell-based, PC12, CRE-LacZ reporter, forskolin-stimulated (AID 1146); settings: luminescence, 4.5 h, higher = more signal, called active from +8 up or from −8 down;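 also: PC12 cells with 6xCRE LacZ reporter stimulated by forskolin 10 µM; beta-galactosidase reporter signal reflecting CREB driven transcription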
# [6] = target: Streptavidin (Streptomyces avidinii) (UniProt P22629); experiment: streptavidin binders on small-molecule microarray, primary screen, artefact control for SMM compound annotation, biophysical, 635/667 nm fluorescence (AID 1147); settings: streptavidin binding, higher = more signal;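 also: signal reflects streptavidin binding to arrayed compounds as a control protein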
# [7] = small-molecule binders of probe aInhba, primary screen, biochemical, small-molecule microarray, 635/667 nm fluorescence (AID 1148); settings: higher = more signal;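 also: score merges 667nm spot fluorescence with signal-to-noise for antibody binding to printed compounds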
# [8] = target: Torsin-1A (Homo sapiens) (UniProt O14656); experiment: torsin A binders from cell lysate, primary screen, small-molecule microarray, wild-type, 635/667 nm (AID 1149); settings: COS7 hTOR1A-WT lysate, 635 nm fluorescence, higher = more signal
# [9] = target: Torsin-1A (Homo sapiens) (UniProt O14656); experiment: small-molecule binders of mutant TOR1A in lysate, primary screen, cell lysate, small-molecule microarray, COS7 lysate, 635/667 nm fluorescence (AID 1150); settings: COS7 hTOR1A mutant lysate, 635 nm fluorescence, higher = more signal;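 also: score pools 667 nm emission and signal to noise measuring lysate protein binding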
# [10] = test system: Sonic hedgehog protein (Shh); experiment: small-molecule binders of Shh protein, primary screen, biochemical, small-molecule microarray, 635/667 nm fluorescence (AID 1151); settings: small-molecule microarray binding, 635 nm fluorescence; higher = more signal;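 also: Shh protein binding to compounds spotted on small-molecule microarray slides; score combines spot fluorescence intensity with signal-to-noise across triplicate slides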
# [11] = E. coli DRC41 culture turbidity changes, primary screen, E. coli filamentation inducer project, strain DRC41, OD650, 48 h (AID 1152);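 also: E. coli MC1000 strain DRC41 lacking acrAB efflux pump and sulA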; settings: E. coli DRC41 (acrAB sulA), higher = more signal, called active from +8 up or from −8 down
# [12] = small-molecule binders of probe aLefty1, primary screen, biochemical, small-molecule microarray, 635/667 nm fluorescence (AID 1153); settings: higher = more signal;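 also: score merges spot fluorescence with signal-to-noise ratio from the scanned slide images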
# [13] = PSAC antagonists in infected red cells, primary screen, cell-based, P. falciparum Indochina, OD700, 1 h (AID 1154); settings: P. falciparum Indochina infected RBC osmotic lysis, higher = more signal, called active from +8 up or from −8 down
# [14] = PSAC antagonists in infected red cells, primary screen, cell-based, P. falciparum Indochina, OD700, 2 h (AID 1155);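 also: lysis reports solute entry through the parasite surface anion channel PSAC; channel blockers reduce lysis of infected cells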; settings: P. falciparum Indochina infected erythrocytes, osmotic lysis OD700; higher = more signal, called active from +8 up or from −8 down
# [15] = osmotic lysis modulators in infected erythrocytes, primary screen, PSAC antagonist project, cell-based, P. falciparum Indochina, OD700, 3 h (AID 1156); settings: higher = more signal, called active from +8 up or from −8 down
# [16] = PSAC antagonists in infected red cells, primary screen, cell-based, P. falciparum Indochina, OD700, 18 h (AID 1157); settings: P. falciparum Indochina infected erythrocytes, osmotic lysis OD700, 18 h; higher = more signal, called active from +8 up or from −8 down
# [17] = modulators of S6 phosphorylation in cells, primary screen, cell-based, A549, cytoblot, luminescence, serum-stimulated (AID 1158); settings: A549 phospho-S6 cytoblot, 5 h, higher = more signal;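 also: serum-stimulated A549 lung adenocarcinoma cells; signal is phosphorylated S6 detected by cytoblot immunostaining with HRP secondary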
# [18] = target: NADPH oxidase 2 (Homo sapiens) (UniProt P04839); experiment: NOX2-dependent H2O2 signal modulators, primary screen, NOX inhibitor project, cell-based, HEK293-NOX2, PMA-stimulated, Amplex Red fluorescence (AID 1159); settings: 45 min, higher = more signal, called active from +8 up or from −8 down; also: test concentration not given here
# [19] = target: NADPH oxidase 4 (Homo sapiens) (UniProt Q9NPH5); experiment: NOX4-dependent H2O2 signal modulators, primary screen, NOX inhibitor project, cell-based, HEK293-NOX4, tetracycline-induced, Amplex Red fluorescence (AID 1160); settings: 45 min, higher = more signal, called active from +8 up or from −8 down
# [20] = target: NADPH oxidase 5 (Homo sapiens) (UniProt Q96PH1); experiment: NOX5-dependent H2O2 signal modulators, primary screen, NOX inhibitor project, cell-based, HEK293-NOX5, Amplex Red fluorescence (AID 1161); settings: HEK293-NOX5, ionomycin, 45 min, higher = more signal
# Chain of NADPH oxidase 5 (Homo sapiens) (Q96PH1 whole entry, looked up): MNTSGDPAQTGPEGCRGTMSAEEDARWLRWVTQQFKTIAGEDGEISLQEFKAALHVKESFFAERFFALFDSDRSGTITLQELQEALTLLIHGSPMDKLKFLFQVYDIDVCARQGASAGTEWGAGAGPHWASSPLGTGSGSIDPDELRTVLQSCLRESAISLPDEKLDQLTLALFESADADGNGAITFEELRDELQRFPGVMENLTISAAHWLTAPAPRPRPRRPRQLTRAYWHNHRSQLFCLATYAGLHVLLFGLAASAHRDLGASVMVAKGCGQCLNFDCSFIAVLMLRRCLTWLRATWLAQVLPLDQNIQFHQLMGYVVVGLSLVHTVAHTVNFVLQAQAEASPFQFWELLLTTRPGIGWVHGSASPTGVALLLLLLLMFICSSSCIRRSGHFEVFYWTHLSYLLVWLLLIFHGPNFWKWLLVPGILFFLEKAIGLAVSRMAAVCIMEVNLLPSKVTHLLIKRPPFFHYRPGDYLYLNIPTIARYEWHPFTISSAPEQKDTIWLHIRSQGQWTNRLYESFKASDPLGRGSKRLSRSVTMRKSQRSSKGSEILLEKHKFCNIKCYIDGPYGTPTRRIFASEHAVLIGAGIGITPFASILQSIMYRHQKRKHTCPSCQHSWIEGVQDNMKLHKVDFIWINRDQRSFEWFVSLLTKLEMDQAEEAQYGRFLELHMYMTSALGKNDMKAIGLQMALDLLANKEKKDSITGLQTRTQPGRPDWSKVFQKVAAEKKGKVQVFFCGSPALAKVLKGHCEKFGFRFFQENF
# Chain of Torsin-1A (Homo sapiens) (O14656 whole entry, looked up): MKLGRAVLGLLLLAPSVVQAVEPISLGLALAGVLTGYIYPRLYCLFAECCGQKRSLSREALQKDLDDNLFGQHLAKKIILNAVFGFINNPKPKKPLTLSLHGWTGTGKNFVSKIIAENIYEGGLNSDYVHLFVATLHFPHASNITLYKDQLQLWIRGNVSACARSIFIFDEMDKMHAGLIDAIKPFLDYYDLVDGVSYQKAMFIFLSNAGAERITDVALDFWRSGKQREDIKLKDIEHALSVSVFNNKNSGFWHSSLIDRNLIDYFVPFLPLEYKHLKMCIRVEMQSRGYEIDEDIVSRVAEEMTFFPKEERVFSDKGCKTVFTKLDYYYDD
# Chain of NADPH oxidase 2 (Homo sapiens) (P04839 whole entry, looked up): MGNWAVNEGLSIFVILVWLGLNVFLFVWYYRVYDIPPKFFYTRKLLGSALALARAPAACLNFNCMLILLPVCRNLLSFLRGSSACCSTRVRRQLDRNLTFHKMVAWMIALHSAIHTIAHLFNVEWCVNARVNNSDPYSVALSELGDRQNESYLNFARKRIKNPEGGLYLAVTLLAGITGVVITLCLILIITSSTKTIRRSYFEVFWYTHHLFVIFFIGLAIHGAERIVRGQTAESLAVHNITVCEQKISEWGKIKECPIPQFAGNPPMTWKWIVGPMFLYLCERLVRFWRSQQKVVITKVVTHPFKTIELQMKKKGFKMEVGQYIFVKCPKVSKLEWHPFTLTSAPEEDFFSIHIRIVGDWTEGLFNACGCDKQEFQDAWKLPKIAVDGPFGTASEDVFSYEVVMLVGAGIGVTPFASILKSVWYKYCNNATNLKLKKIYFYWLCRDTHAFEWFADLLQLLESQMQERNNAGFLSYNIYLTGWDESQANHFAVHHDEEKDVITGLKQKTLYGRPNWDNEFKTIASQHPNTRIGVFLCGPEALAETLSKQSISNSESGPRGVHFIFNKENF
# Chain of NADPH oxidase 4 (Homo sapiens) (Q9NPH5 whole entry, looked up): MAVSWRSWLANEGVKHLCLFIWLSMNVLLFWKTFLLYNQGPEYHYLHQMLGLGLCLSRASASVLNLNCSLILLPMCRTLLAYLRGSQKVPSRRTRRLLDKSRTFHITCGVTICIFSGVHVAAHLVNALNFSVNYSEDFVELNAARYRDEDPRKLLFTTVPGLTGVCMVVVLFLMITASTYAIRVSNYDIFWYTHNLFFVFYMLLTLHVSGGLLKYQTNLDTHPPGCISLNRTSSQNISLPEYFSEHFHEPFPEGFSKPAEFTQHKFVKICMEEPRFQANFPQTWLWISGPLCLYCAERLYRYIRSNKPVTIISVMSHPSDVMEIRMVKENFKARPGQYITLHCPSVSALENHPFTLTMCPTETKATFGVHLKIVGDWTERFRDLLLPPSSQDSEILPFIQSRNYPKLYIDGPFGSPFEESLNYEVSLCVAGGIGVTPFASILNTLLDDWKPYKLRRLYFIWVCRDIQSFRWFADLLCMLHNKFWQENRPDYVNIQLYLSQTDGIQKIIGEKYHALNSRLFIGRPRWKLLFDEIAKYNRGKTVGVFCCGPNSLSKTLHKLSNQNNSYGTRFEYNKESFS
# Chain of Streptavidin (Streptomyces avidinii) (P22629 whole entry, looked up): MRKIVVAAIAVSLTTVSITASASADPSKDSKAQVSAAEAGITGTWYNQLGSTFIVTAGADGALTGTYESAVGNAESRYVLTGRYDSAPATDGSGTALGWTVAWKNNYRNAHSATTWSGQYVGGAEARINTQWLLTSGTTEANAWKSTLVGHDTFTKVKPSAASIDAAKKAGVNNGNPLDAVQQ
Compound,composite z-score [1],z-score [2],z-score [3],z-score [4],z-score [5],composite z-score [6],composite z-score [7],composite z-score [8],composite z-score [9],composite z-score [10],z-score [11],composite z-score [12],z-score [13],z-score [14],z-score [15],z-score [16],z-score [17],z-score [18],z-score [19],z-score [20]
CN1C(=O)C2C=CC(C(O)c3cc(C(F)(F)F)cc(C(F)(F)F)c3)N(NC(=O)OC(C)(C)C)C2C1=O (stereo not given),0.135,-2.4 (inactive),0.999 (inactive),0.0467 (inactive),0.587 (inactive),1.6,0.29,0.49,1.32,0.433,-1.13 (inactive),0.363,-0.0698 (inactive),0.118 (inactive),-0.548 (inactive),1.2 (inactive),-0.636,-0.694 (inactive),-1.47 (inactive),1.5
CCOC(=O)C1=C[C@@H](C(C)(C)C)N(S(=O)(=O)c2ccc(C)cc2)[C@H]1c1ccc(C)cc1,0.514,-5 (inactive),0.311 (inactive),-0.0137 (inactive),-0.1 (inactive),1.35,0.0857,0.392,0.361,1.7,-1.92 (inactive),0.121,0.302 (inactive),0.54 (inactive),0.0464 (inactive),-0.0532 (inactive),-0.53,-0.875 (inactive),-0.25 (inactive),0.251
COC(=O)[C@@]1(Cc2ccccc2CN=[N+]=[N-])N=C(c2ccc(OCCCO)cc2)O[C@H]1c1ccccc1CN=[N+]=[N-],1.25,-4.34 (inactive),-0.166 (inactive),1.75 (inactive),-0.547 (inactive),-0.754,-0.154,-2.13,0.0755,-0.427,-0.586 (inactive),0.0288,21.8 (active),7.79 (inactive),0.912 (inactive),1.72 (inactive),0.141,-2.2 (inactive),-0.00368 (inactive),-2.01
C=CCC(OC(C)=O)[C@@H]1[C@@H](N(Cc2ccc(-c3cccc(C(F)(F)F)c3)o2)C(=O)c2cccc3ccccc23)c2cc(OCCCO)ccc2N1C(=O)Cc1ccc(OC)cc1 (stereo not given in full),-0.307,-2.29 (inactive),0.302 (inactive),-0.593 (inactive),0.0843 (inactive),-0.551,-0.102,-0.577,0.264,0.439,0.386 (inactive),-0.0818,1.62 (inactive),0.753 (inactive),1.94 (inactive),0.702 (inactive),0.461,-3.21 (inactive),-1.73 (inactive),-1.49
C[C@]1(C(=O)NCC(F)(F)F)c2ccccc2C(=O)N(Cc2ccccc2)[C@H]1c1ccc(CO)cc1,-0.398,-1.48 (inactive),-0.0817 (inactive),-0.179 (inactive),0.112 (inactive),-0.726,-0.0719,-0.938,0.808,-1.32,0.588 (inactive),0.382,2.28 (inactive),0.0336 (inactive),-0.201 (inactive),-0.162 (inactive),-0.617,-0.0434 (inactive),0.431 (inactive),0.17
